Records with an inconclusive call do not appear. Entries that show only a call come without a potency. Activity calls are given as the source filed them. The call rests on the fitted dose curve; in most records, active means well fitted cell-killing curve with a large enough effect in the repeat runs; inconclusive means weak or mixed curves, or effect the other way; inactive means flat fitted curve, though single readings scatter.
Legend:
[1] = cAMP Responsive Elements (CRE) small molecule antagonists, cell-based qHTS assay: qHTS cell viability counter screen (AID 2060913); conditions: CRE-bla HEK293T viability, CellTiter-Glo luminescence, 5 h; series mostly up to 92.4 µM; further: nearly all actives have a fitted effect of over 40% in size
Procedure, shortened: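 CRE-bla HEK293T cells were seeded in assay medium with 10% dialyzed FBS, incubated 18 hrs at 37 C, then exposed to compounds plus 0.25 uM final NKH477 for 3 hrs. Viability was read by CellTiter-Glo luminescence after 30 min, in the same wells.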

[2] = cAMP Responsive Elements (CRE) small molecule agonists, cell-based qHTS assay: qHTS cell viability counter screen (AID 2060914); conditions: CRE-bla HEK293T viability, CellTiter-Glo luminescence, 5 h; series mostly up to 92.4 µM;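 further: viability read after 3 h of compound exposure; nearly all actives have a fitted effect of over 50% in size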
Procedure, shortened: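 HEK 293T CRE-bla; DMEM + 10% dialyzed FBS, 25 mM HEPES; 18 h pre-incubation; compound 3 h, 37 °C/5% CO2; CellTiter-Glo added after reporter read; luminescence after 30 min RT.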

| SMILES | Potency [1] | Potency [2] |
| --- | --- | --- |
| C=CC(C)(O)CC/C=C(\C)CC (stereo unspecified) | inactive | inactive |
| Cc1cc(NC(=O)C2=C(O)c3ccccc3S(=O)(=O)N2C)no1 | inactive | inactive |
| CC(CN(C)C)C(C)(O)Cc1ccc(Cl)cc1 (stereo unspecified) | inactive | inactive |
| CN=C(NC#N)NCCSCc1nc[nH]c1C | inactive | inactive |
| CC1CCC(C(C)(C)S)C(=O)C1 (stereo unspecified) | inactive | inactive |
| CCCC(C)c1ccccc1O (stereo unspecified) | inactive | inactive |
| CCNC(=O)/C=C/c1cccc(Br)c1 | inactive | inactive |
| COC(=O)Nc1nc2ccc(C(=O)c3cccs3)cc2[nH]1 | inactive | inactive |
| CCOc1cc(NC(C)=O)ccc1C(=O)OC | inactive | inactive |
| CCN(CCN)c1cccc(C)c1 | inactive | inactive |
| C=CC(C)CCCC(C)(C)O (stereo unspecified) | inactive | inactive |
| O=S(=O)(O)CO | inactive | inactive |
| CN(C)c1ccc(C=O)cc1 | inactive | inactive |
| Cc1ccc(C(C)(C)C)cc1 | inactive | inactive |
| CC(C)NC(=O)NC(C)C | inactive | inactive |
| CC(=O)OC1CC(C)OC(C)O1 (stereo unspecified) | inactive | inactive |
| NC(=O)c1c(Cl)cccc1Cl | inactive | inactive |
| CCCCCCCCCC | inactive | inactive |
| Clc1ccc2c(c1)Nc1ccccc1S2 | inactive | inactive |
| CCCCCCCCN(C)C | inactive | inactive |
| C=CCCC(=O)O | inactive | inactive |
| CC(C)c1c(C(=O)Nc2ccccc2)c(-c2ccccc2)c(-c2ccc(F)cc2)n1CC[C@@H](O)C[C@@H](O)CC(=O)O | inactive | inactive |
| OCc1ccccc1 | inactive | inactive |

— PubChem BioAssay (Tox21)
